Only some compounds are listed: those with a hit (about 11% of all), similar ones and a draw of the others.
BAZ2B block = inhibitors of human BAZ2B bromodomain; Q9UIF8; AlphaScreen BAZ2B-H3K14Ac peptide displacement; Potency, µM (titrated, usually from 114 µM), most hits filed as inhibitors; hit rate 4.4% among 360,000; further: nearly all actives have a fitted effect of over 60% in size
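AlphaScreen luminescence quantifies BAZ2B engagement of H3K14Ac peptide; the protein and biotinylated peptide are both at 50 nM final, buffer PBS pH 7.4 with 0.01% Tween-20, all steps at room temperature.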
HP1b chromo inh = inhibitors of HP1-beta chromodomain binding to methylated histone tails; hit rate 0.56% among 390,000; P83916; AlphaScreen HP1-beta / biotin-H3K9me3 peptide binding; AID 540317; Potency, µM (highest dose often 114 µM), hits mostly inhibitors; further: nearly all actives have a fitted effect of over 70% in size
Target sequence (P83916 whole entry, looked up): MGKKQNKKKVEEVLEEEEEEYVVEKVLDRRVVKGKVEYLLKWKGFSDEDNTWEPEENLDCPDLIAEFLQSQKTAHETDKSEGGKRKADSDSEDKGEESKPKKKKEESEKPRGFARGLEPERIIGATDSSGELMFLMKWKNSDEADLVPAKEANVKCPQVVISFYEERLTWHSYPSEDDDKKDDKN
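HP1-beta protein (50 nM final) preincubated 30 min at room temperature with biotinylated H3(1-18)K9me3 peptide (50 nM) in PBS pH 7.4, 0.01% Tween-20, then compound added for 30 min. AlphaScreen streptavidin donor/nickel chelate acceptor beads (10 ug/mL final), 30 min dark, luminescence read.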
PI5P4Ka inh = PI5P4K alpha (human) kinase inhibition. max response, %. PI5P4Kalpha enzyme, ADP-Glo luminescence, 60 min; active compounds read low. P48426. hit rate 1.2% among 330,000; active means max response of -50% or lower; inconclusive means between -30% and -50%; inactive means -30% or higher; further: value at the top dose of about 77 µM
Target sequence (P48426 whole entry, looked up): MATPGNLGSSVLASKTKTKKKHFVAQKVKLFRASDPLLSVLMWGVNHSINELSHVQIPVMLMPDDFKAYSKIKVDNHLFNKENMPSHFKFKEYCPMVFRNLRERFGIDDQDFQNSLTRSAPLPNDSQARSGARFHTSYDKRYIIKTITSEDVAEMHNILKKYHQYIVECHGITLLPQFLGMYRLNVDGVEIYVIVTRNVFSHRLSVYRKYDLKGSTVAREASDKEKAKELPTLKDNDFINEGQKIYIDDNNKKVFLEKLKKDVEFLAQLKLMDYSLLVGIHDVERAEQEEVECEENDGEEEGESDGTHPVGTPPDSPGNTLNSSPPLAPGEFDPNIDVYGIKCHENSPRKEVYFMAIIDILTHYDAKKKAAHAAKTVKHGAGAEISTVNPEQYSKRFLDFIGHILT
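qHTS, 1536-well: enzyme/substrate mix, compound by pin tool, 5 microM ATP final; RT 60 min; ADP-Glo reagents 1 (45 min) then 2 (30 min); luminescence.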
G9a block = inhibitors of human histone lysine methyltransferase G9a; Q96KQ7; hit rate 8.8% among 350,000; G9a H3K9 monomethylation, AlphaScreen, 2 h; Potency, µM (titrated, usually from 102 µM), actives largely listed as inhibitors; AID 504332; further: nearly all actives have a fitted effect of over 75% in size
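Readings reflect AlphaScreen signal from monomethyl-H3K9 antibody detection. HMT at 20 nM; substrate b-H3K9 500 nM; cofactor SAM 20 uM; 2 h RT reaction; compounds tested as titrations in qHTS with 15 min preincubation.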
L3MBTL1 block = blocks human L3MBTL1 | Q9Y468 | AlphaScreen L3MBTL1–H3K9me1 peptide binding | Potency, µM (top dose mostly 57.1 µM), actives largely listed as inhibitors | hit rate 0.66% among 230,000 | AID 485360; further: nearly all actives have a fitted effect of over 60% in size
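First, the protein-peptide complex forms for 30 min at room temperature (L3MBTL1 50 nM, biotinylated H3K9me1 peptide 75 nM). Next, compounds are pin-transferred and incubated 30 min. Finally, AlphaScreen beads are added and read after 30 min.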
JMJD2A Tudor inh = blocks the human JMJD2A Tudor domain. O75164. AlphaScreen JMJD2A-Tudor / H3K4me3 peptide binding. hit rate 4.4% among 390,000. Potency, µM (top dose mostly 114 µM), most hits filed as inhibitors; further: nearly all actives have a fitted effect of over 50% in size
Numbers stand for hits; n = inactive; u = inconclusive; x = no result shown; [ ] = remark or other dose. Unless noted, the call rests on the fitted dose curve; in most records, active means well fitted inhibition curve with a large enough effect; inconclusive means small, poorly fitted or top-dose-only effect; inactive means no such curve, though single readings can be large or run the other way.

SMILES | BAZ2B block | HP1b chromo inh | PI5P4Ka inh | G9a block | L3MBTL1 block | JMJD2A Tudor inh
CNC(=O)/C=C1\NC(C)(C)Cc2ccccc21 | n | n | x | n[12.7 µM] | x | n
CN(C)Cc1ccccc1-c1nc(N(C)C)c2ccccc2n1 | x | x | x | n[0.501 µM] | x | x
N#CCSC1=Nc2ccccc2C2=NC(CCC(=O)N3CCN(c4ccccc4)CC3)C(=O)N12 (stereo unspecified) | u | n | n | 45µM | x | n
Cc1ccc(C2C3=C(CC(C)(C)CC3=O)N=C3c4ccccc4C(=O)C32)cc1 (stereo unspecified) | 16µM | u | n | 5µM | n | 45µM
CS(=O)(=O)Nc1cccc(C2=NN(S(=O)(=O)c3ccccc3)C(c3ccco3)C2)c1 (stereo unspecified) | n | u | n | 50µM | x | u
COc1ccc(/C=N\Nc2ccccn2)c(OC)c1 | n | n | n | n | n | n
O=S(=O)(c1ccc(Br)cc1)N1CCN(c2nc(-c3ccccc3)nc3ccccc23)CC1 | x | n | x | x | x | n
CN1CCN(/N=C/c2nc(-c3ccc(Cl)cc3)n3ccccc23)CC1 | 50µM | n | n | 16µM | n | u
O=C(CCN1CCC(c2ccccc2)C1)c1cccs1 (stereo unspecified) | n | n | x | u | n | n
CN1C(=O)C[C@@H](C(=O)N[C@@H](Cc2cnc[nH]2)C(=O)N2CCC[C@H]2C(N)=O)NC1=O | x | x | x | n[12.7 µM] | x | x
Nc1ccccc1-c1nnc(-c2ccccc2N)n1N | u | n | n | n | n[11.4 µM] | n
Cc1cc(=O)[nH]c(SCC(=O)c2ccc3c(c2)NC(=O)CO3)n1 | n | n | n | n | n | n
COCCn1c(SCc2cc(=O)n3ccsc3n2)nnc1-c1ccncc1 | n | n | n | n | x | 39.8µM
CC(C)CCNC(=O)Nc1ccc2c(c1)N(C)C(=O)c1ccccc1S2 | u | n | x | n | x | n
CCCOc1ccc(-c2cccc(NS(=O)(=O)c3cc(OC)ccc3OC)c2)nn1 | n | n | x | 7.9µM | x | n
CC(=O)Oc1ccc(/C=N/NS(=O)(=O)c2ccc(C)cc2)c(OC(C)=O)c1 | n | n | n | 39.8µM | n | n
CCCCCNC(=O)C(c1cccc2ccccc12)n1c(=O)c(-c2ccco2)nc2ccccc21 (stereo unspecified) | x | x | -57 | x | x | x
CC1CC(C)CN(C(=O)c2ccc(-c3ccc([N+](=O)[O-])cc3)o2)C1 (stereo unspecified) | 35.5µM | u | n | 11.2µM | n | 44.7µM
S=c1[nH]nc(COc2ccccc2)n1/N=C/c1c(Cl)cccc1Cl | n | n | n | 2µM | x | n
Clc1ccc(-c2noc(-c3cccnc3N3CCN(c4ccccc4)CC3)n2)cc1 | n | n | x | n | x | n
Cc1ccc(-c2ccc(=O)n(CC(=O)NCCc3ccccc3)n2)cc1 | n | n | x | n | x | n
COc1ccc(N2CCN(C(=O)c3cccc(NS(=O)(=O)c4cccc(F)c4)c3)CC2)cc1 | 39.8µM | n | n | x | x | n
O=C1c2ccccc2C(=O)c2cc(N3CCCCC3)ccc21 | x | u | u | x | x | 13µM
Cc1ccccc1-c1nn2c(=O)cc(CN3CCN(C(=O)c4ccccc4Br)CC3)nc2s1 | n | n | x | n | x | n
O=C(CSc1nnc(CNC(=O)c2ccccc2)o1)NCc1ccco1 | n | n | n | x | x | n
SMILES | BAZ2B block | HP1b chromo inh | PI5P4Ka inh | G9a block | L3MBTL1 block | JMJD2A Tudor inh
O=C(O)c1cc(-c2ccc(/C=c3\sc4nc5ccc(Br)cc5n4c3=O)o2)ccc1Cl | 18µM | x | x | 0.79µM | 28µM | x
COCCCNCCCCOc1ccc(C)cc1[N+](=O)[O-] | u | u | n | 11µM | n | 5.6µM
O=C(Oc1ccc(Br)cc1C(=S)N1CCCCC1)c1cc([N+](=O)[O-])cc([N+](=O)[O-])c1 | u | u | n | u | x | u
Cc1n[nH]c(=O)nc1NCCc1ccccc1 | n | n | n | 89µM | x | n
Cc1cccc2sc(NNC(=O)c3ccc(S(=O)(=O)N4CCCC(C)C4)cc3)nc12 (stereo unspecified) | n | n | n | 25µM | u | 11µM
CC(=O)N1CCN(CC(=O)c2ccc(Br)cc2)CC1 | n | n | n | 2µM | n | n
NC(=O)c1ccccc1NC(=O)C1CCCN(c2ncnc3onc(-c4ccc(F)cc4)c23)C1 (stereo unspecified) | n | n | x | n | x | n
Cn1cccc1C(=S)N=P(C1CCCCC1)(N1CCOCC1)N1CCOCC1 | n | u | x | 8.91µM | n | 35.5µM
COc1ccccc1NC(=O)C1=C(C)Nc2nc(-c3ccc(N(C)C)cc3)nn2C1c1ccncc1 (stereo unspecified) | 50µM | n | x | u | n | u
c1ccc(-c2csc(Nc3cccnc3)n2)nc1 | u | n | x | u | n[11.4 µM] | u
Cc1nn(-c2ccccc2)c(C)c1NC(=O)COC(=O)CCOc1ccccc1 | n | n | n | n[0.501 µM] | n | n
CCOc1cc(/C=C2\CCCc3c2nc2ccccc2c3C(=O)O)ccc1OC | 79.4µM | n | n | u | x | 89.1µM
CC1=C(C)/C(=N\OC(=O)/C=C/c2ccccc2)C=CC1=O | n | u | u | n | n | 17.8µM
CSc1nnc(NC(=O)c2nc(S(=O)(=O)Cc3ccccc3F)ncc2Cl)s1 | n | n | n | 28µM | x | 22µM
O=C(CN1CCNCC1)NC1CCCCC1 | x | x | x | n[12.7 µM] | x | x
CC1(C)c2ccccc2-c2nc3ccccc3cc2C1N1CCOCC1 (stereo unspecified) | x | n | n | x | x | n
O=c1c(-c2ccco2)[n+]([O-])c2ccccc2n1OCc1ccccn1 | n | n | n | u | n | n

Screening results deposited in PubChem by National Center for Advancing Translational Sciences (NCATS).
